The record followed here is PubChem BioAssay.

Activity calls are given as the source filed them.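 How the source made its calls, unless noted: active means inhibition of the reporter signal at or above 50%; inactive means inhibition below 50%.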

Experiment [1] in a line: inhibitors of TNFa-induced NFkB p65 translocation, primary screen, imaging, HUVEC, MLSMR starter and 10KST1 sets (AID 438;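 active means inhibition above 20% together with a positive visual image hit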;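 further: compound added about 3h40 before a 20 min TNFalpha stimulation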;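 on inhibition: signal is the nuclear over cytoplasmic p65 intensity ratio per well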). Particulars: HUVEC TNFa-induced p65 nuclear translocation; cell count: measured here: nuclei count (cytotoxicity indicator), at 2.08 µM; inhibition: at 2 µM, stronger effect = higher value, 0% TNFa-plus-vehicle, 100% no-TNFa wells.
The nature of experiment [2]: reduction of polyQ htt aggregates in cells – imaging, exon1htt(103Q)mCFP cells, high-content imaging, primary screen (AID 483;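 active means visual image review flags a hit and inhibition of aggregation exceeds 20%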;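 further: compound exposure lasted 3 days before fixation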;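 on nuclei count: percent of the per-plate median nuclei count of sample wells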). The conditions noted are these: exon1htt(103Q)mCFP cell line, aggregate imaging, at 2 µM; inhibition of aggregation: stronger effect = higher value; nuclei count: measured here: cell count, toxicity.
Experiment [3] can be described thus: endothelial E-selectin expression blockers – imaging, HUVEC, immunofluorescence, MLSMR starter and 10KST1 sets, primary screen (AID 487;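 active means visually confirmed hit in the image check and inhibition above 20%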;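 on inhibition: signal is fraction of cell area covered by stained E-selectin grains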;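 on nuclei count: 100% = median nuclei count of all wells on the same plate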). The conditions noted are these: HUVEC TNFalpha-induced E-selectin immunofluorescence imaging, at 2 µM; inhibition: stronger effect = higher value; nuclei count: measured here: cell number, toxicity.
Experiment [4] concerns the target Voltage-gated potassium channel subunit beta-2 (Rattus norvegicus) (UniProt P62483). Put plainly: inhibitors of rat Kvbeta2 reductase activity – biochemical, NADPH fluorescence, primary screen (AID 622;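 active means fluorescence slope higher than the sample average by over 3 SD, cut at about -0.22 in these data, passing the limit was not always enough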;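 further: slope of raw intensity against log time taken from 70 to 1610 s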). The conditions noted are these: recombinant KvBeta, 4-cyanobenzaldehyde reduction, at 10 µM, stronger effect = higher value.
For experiment [5] the target is unchanged. Put plainly: enhancers of rat Kvbeta2 NADPH turnover – biochemical, NADPH fluorescence, primary screen (AID 623;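 active means NADPH fluorescence slope more negative than the mean of all samples by about 3 SD, 99.7% confidence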;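 further: fluorescence intensity change per second fitted from 20 to 320 s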). Particulars: Recombinant KvBeta, NADPH fluorescence decrease slope, 10 min; at 10 µM; stronger effect = lower value.
Experiment [6] deals with Alpha-2C adrenergic receptor (Homo sapiens) (UniProt P18825). Put plainly: compounds altering alpha2C-coupled GIRK flux – cell-based, HEK293 alpha2C/GIRK1/2, thallium flux, primary screen (AID 624;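 active means fluorescence slope after compound addition differing from the mean of all screened samples at 99.7% confidence, in either direction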;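 further: slope of fluorescence ratio to pre-addition baseline per second over 15 to 24 s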). The conditions noted are these: thallium flux BTC fluorescence, at 10 µM, actives lie on both sides.
Alpha-2C adrenergic receptor (Homo sapiens), sequence (P18825 whole entry, looked up): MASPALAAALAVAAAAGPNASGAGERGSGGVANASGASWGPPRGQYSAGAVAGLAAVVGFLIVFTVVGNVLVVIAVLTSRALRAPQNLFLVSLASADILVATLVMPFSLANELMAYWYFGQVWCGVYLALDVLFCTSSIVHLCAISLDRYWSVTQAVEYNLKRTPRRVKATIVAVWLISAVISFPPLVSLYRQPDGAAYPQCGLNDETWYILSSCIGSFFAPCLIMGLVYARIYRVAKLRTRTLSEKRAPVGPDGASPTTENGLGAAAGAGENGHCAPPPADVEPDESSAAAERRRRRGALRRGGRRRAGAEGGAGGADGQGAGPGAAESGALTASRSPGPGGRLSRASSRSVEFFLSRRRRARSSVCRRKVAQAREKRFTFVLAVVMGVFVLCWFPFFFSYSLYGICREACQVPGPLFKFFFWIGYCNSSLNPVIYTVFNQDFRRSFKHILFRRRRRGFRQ
The nature of experiment [7]: blockers of RIG-like receptor reporter activation – cell-based, Sendai virus stimulus, luciferase, 10K MLSCN set, TLR/RLR signaling modifier project, primary screen (AID 602276;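 active means inhibition at or above 50% at 10 µM; inactive means inhibition below 50%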;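 further: firefly luciferase from ISG56 promoter only with Renilla not read in this screen; 0% = Sendai virus plus DMSO and 100% = medium plus DMSO without virus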). The conditions noted are these: HEK293 RL24 IRF3 luciferase reporter, at 10 µM, stronger effect = higher value.
Experiment [8] can be described thus: TLR3 IRF3 reporter activation blockers – cell-based, poly I:C stimulus, luciferase, 10K MLSCN set, primary screen (AID 602277). Particulars: HEK293-TLR3 RL24 IRF3 luciferase reporter, at 10 µM, stronger effect = higher value.

Voltage-gated potassium channel subunit beta-2 (Rattus norvegicus), sequence (P62483 whole entry, looked up): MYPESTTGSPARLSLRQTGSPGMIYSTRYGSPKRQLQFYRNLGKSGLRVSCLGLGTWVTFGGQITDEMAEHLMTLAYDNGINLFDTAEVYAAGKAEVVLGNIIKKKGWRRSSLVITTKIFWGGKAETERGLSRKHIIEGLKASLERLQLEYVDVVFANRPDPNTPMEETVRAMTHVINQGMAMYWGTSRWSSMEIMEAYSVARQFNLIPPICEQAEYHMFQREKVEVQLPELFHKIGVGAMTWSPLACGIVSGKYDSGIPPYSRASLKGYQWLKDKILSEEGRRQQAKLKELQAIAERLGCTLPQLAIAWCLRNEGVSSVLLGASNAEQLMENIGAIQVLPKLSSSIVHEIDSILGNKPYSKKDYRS

With `CC(=O)N(C(C)=O)c1c(C#N)c(C)n(-c2ccccc2)c1C(=O)c1ccccc1`, in experiment [1], the cell count was found to be 430. In addition, the inhibition in experiment [1] is 8.5% (inactive); in experiment [3], 24.1% (inactive); in experiment [7] it was 27% (inactive); in experiment [8], 26.6% (inactive). Moreover, the inhibition of aggregation in experiment [2] is 4.6% (inactive). In addition, the nuclei count was found to be 102% in experiment [2] and 110% in experiment [3]. The fluorescence slope in experiment [4] was -0.503 (inactive). The NADPH fluorescence slope in experiment [5] was -3.8e-05 (inactive). Moreover, in experiment [6], the slope was 0.00413 (inactive).

As to `O=c1c2ccccc2nc(SCc2cccc(F)c2)n1Cc1ccco1`, in experiment [1], the cell count was 361. Further, the inhibition in experiment [1] is -3.4% (inactive); in experiment [3], -37.1% (inactive); in experiment [7] it was 9.34% (inactive); in experiment [8], 4.77% (inactive). Besides, in experiment [2], the inhibition of aggregation is 4.4% (inactive). The nuclei count in experiment [2] came to 87.4%; in experiment [3] it was 91.3%. Besides, the fluorescence slope in experiment [4] was -0.37 (inactive). In addition, the NADPH fluorescence slope in experiment [5] is 2.5e-05 (inactive). Besides, the slope in experiment [6] was 0.0116 (inactive).

With `CCC(Sc1nc(-c2ccccc2)c(C#N)c(=O)[nH]1)C(=O)Nc1cc(C)on1` (centres undefined), the cell count in experiment [1] is 327. Also, the inhibition is 2.5% (inactive) in experiment [1], -74.9% (inactive) in experiment [3], 6.22% (inactive) in experiment [7] and 7.77% (inactive) in experiment [8]. Besides, the inhibition of aggregation in experiment [2] was -9.8% (inactive). The figures for the nuclei count in experiment [2] and in experiment [3] were 115% and 127%, respectively. In addition, the fluorescence slope in experiment [4] was -0.357 (inactive). Moreover, the NADPH fluorescence slope in experiment [5] was -1.8e-05 (inactive). Besides, the slope in experiment [6] was 0.00594 (inactive).

With `CCOC(=O)c1c(C)[nH]c(C(=O)Cn2c(=O)c3c(ncn3CC)n(Cc3ccccc3)c2=O)c1C`, the cell count in experiment [1] worked out at 752. In addition, the inhibition is 4% (inactive) in experiment [1], -32.2% (inactive) in experiment [3], 15.3% (inactive) in experiment [7] and 24.5% (inactive) in experiment [8]. Also, in experiment [2], the inhibition of aggregation is 8.3% (inactive). Besides, the values for the nuclei count in experiment [2] and in experiment [3] were 88.5% and 127%, respectively. Besides, the fluorescence slope in experiment [4] is -0.29 (inactive). For the same compound, the NADPH fluorescence slope in experiment [5] was -3.2e-05 (inactive). The slope in experiment [6] is 0.00419 (inactive).

Take `COc1ccc(-n2c(SCc3ccc(C#N)cc3)nnc2-c2ccccn2)cc1`: the cell count in experiment [1] worked out at 692. Besides, the inhibition in experiment [1] is -5.8% (inactive); in experiment [3] it was -18.8% (inactive); in experiment [7] it was -1.12% (inactive); in experiment [8] it was 11.2% (inactive). The inhibition of aggregation in experiment [2] was -4.4% (inactive). In addition, the results for the nuclei count in experiment [2] and in experiment [3] were 105% and 118%, respectively. In experiment [4], the fluorescence slope was -0.599 (inactive). In addition, in experiment [5], the NADPH fluorescence slope was -3.8e-05 (inactive). The slope in experiment [6] is 0.00521 (inactive).

`COc1cccc(-c2nc(CS(=O)(=O)CC(=O)N3CCc4ccccc4C3)c(C)o2)c1`: the cell count in experiment [1] was 813. For the same compound, the inhibition in experiment [1] was -17.7% (inactive); in experiment [3] it was -74.3% (inactive); in experiment [7] it was 6.4% (inactive); in experiment [8] it was 16% (inactive). Also, the inhibition of aggregation in experiment [2] is -2% (inactive). For the same compound, the values for the nuclei count in experiment [2] and in experiment [3] were 93% and 117%, respectively. In experiment [4], the fluorescence slope is -0.522 (inactive). For the same compound, the NADPH fluorescence slope in experiment [5] is -1.8e-05 (inactive). Further, in experiment [6], the slope was 0.00747 (inactive).

As to `COC(=O)C1(C)NC(c2cccs2)C2C(=O)N(c3ccccc3F)C(=O)C21` (centres undefined), the cell count in experiment [1] was determined as 334. The inhibition in experiment [1] is 2.8% (inactive); in experiment [3], -24.7% (inactive); in experiment [7], -3.44% (inactive); in experiment [8], -0.188% (inactive). The inhibition of aggregation in experiment [2] is -16.9% (inactive). Moreover, the values for the nuclei count in experiment [2] and in experiment [3] were 101% and 119%, respectively. Moreover, in experiment [4], the fluorescence slope was -0.52 (inactive). Besides, in experiment [5], the NADPH fluorescence slope was 2.7e-06 (inactive). The slope in experiment [6] is 0.00503 (inactive).

In the case of `CCOC(=O)c1ccc(NC(=O)CSc2n[nH]c(-c3ccncc3)n2)cc1`, the cell count in experiment [1] worked out at 590. In addition, the inhibition in experiment [1] is -1.9% (inactive); in experiment [3], -26.4% (inactive); in experiment [7] it was -5.95% (inactive); in experiment [8] it was -15.4% (inactive). For the same compound, the inhibition of aggregation in experiment [2] is 7.2% (inactive). Moreover, the results for the nuclei count in experiment [2] and in experiment [3] were 99.9% and 110%, respectively. The fluorescence slope in experiment [4] was -0.592 (inactive). Also, the NADPH fluorescence slope in experiment [5] is -3.8e-05 (inactive). For the same compound, the slope in experiment [6] is 0.00612 (inactive).

As to `CCCCCCC1/C(=N/O)CCC1C(=O)OC` (centres undefined), the cell count in experiment [1] was 656. The inhibition in experiment [1] is -7.7% (inactive); in experiment [3], -54.1% (inactive); in experiment [7], 0.917% (inactive); in experiment [8] it was 10.1% (inactive). The inhibition of aggregation in experiment [2] was 7.3% (inactive). The nuclei count in experiment [2] is 91.2%; in experiment [3], 127%. Besides, the fluorescence slope in experiment [4] was -0.614 (inactive). Besides, the NADPH fluorescence slope in experiment [5] was -8.9e-06 (inactive). In addition, the slope in experiment [6] is 0.00642 (inactive).

On to `CCCCC(=O)NCCNc1nc2c(c(=O)n(C)c(=O)n2C)n1Cc1ccccc1`, for which the cell count in experiment [1] came to 555. Besides, the inhibition was -6.3% (inactive) in experiment [1], 28.6% (inactive) in experiment [3], 15.2% (inactive) in experiment [7] and 24.6% (inactive) in experiment [8]. For the same compound, the inhibition of aggregation in experiment [2] was -14.2% (inactive). Further, the nuclei count in experiment [2] turned out to be 105%; in experiment [3] it was 106%. Also, the fluorescence slope in experiment [4] was -0.615 (inactive). Further, in experiment [5], the NADPH fluorescence slope is -5.2e-06 (inactive). Moreover, the slope in experiment [6] is 0.00636 (inactive).

As to `CCOC(=O)N1CCN(C(=O)c2cccn3c(=O)c4sccc4nc23)CC1`, the cell count in experiment [1] worked out at 502. The inhibition in experiment [1] was 1.1% (inactive); in experiment [3], -5.7% (inactive); in experiment [7], -8.79% (inactive); in experiment [8] it was -5.35% (inactive). Besides, the inhibition of aggregation in experiment [2] was -5.5% (inactive). Also, the nuclei count in experiment [2] stood at 102%; in experiment [3], 114%. In experiment [4], the fluorescence slope is -0.0756 (inactive). In experiment [5], the NADPH fluorescence slope is 1.5e-05 (inactive). For the same compound, the slope in experiment [6] was 0.00326 (inactive).

Take `CC(C(=O)Nc1ccccc1-c1ccccc1)N1CCOCC1` (centres undefined): in experiment [1], the cell count worked out at 555. The inhibition in experiment [1] was -17.7% (inactive); in experiment [3] it was -27.4% (inactive); in experiment [7], 3.12% (inactive); in experiment [8], 86.4% (active). The inhibition of aggregation in experiment [2] was 5.4% (inactive). In addition, the nuclei count came to 89.4% in experiment [2] and 127% in experiment [3]. For the same compound, the fluorescence slope in experiment [4] is -0.527 (inactive). Also, the NADPH fluorescence slope in experiment [5] is -6.7e-05 (inactive). In experiment [6], the slope was 0.00481 (inactive).

For the compound `Clc1ccc(C2Nc3ccccc3-n3cccc32)cc1` (centres undefined), the cell count in experiment [1] is 637. The inhibition was -1.6% (inactive) in experiment [1], -44.3% (inactive) in experiment [3], 5.43% (inactive) in experiment [7] and 18.8% (inactive) in experiment [8]. For the same compound, the inhibition of aggregation in experiment [2] is 8.6% (inactive). Besides, the figures for the nuclei count in experiment [2] and in experiment [3] were 109% and 104%, respectively. In addition, the fluorescence slope in experiment [4] was -0.301 (inactive). For the same compound, in experiment [5], the NADPH fluorescence slope is 2.7e-06 (inactive). In addition, the slope in experiment [6] is 0.00628 (inactive).

As for `COc1cc(NC(=O)CN(c2cc(C)cc(C)c2)S(=O)(=O)c2c(C)noc2C)cc(OC)c1`, the cell count in experiment [1] worked out at 541. Also, the inhibition is 2.3% (inactive) in experiment [1], -42.2% (inactive) in experiment [3], 18.7% (inactive) in experiment [7] and 19.5% (inactive) in experiment [8]. In addition, the inhibition of aggregation in experiment [2] was -25% (inactive). Moreover, the nuclei count in experiment [2] was 80.6%; in experiment [3], 118%. The fluorescence slope in experiment [4] was -0.619 (inactive). The NADPH fluorescence slope in experiment [5] is 2.8e-05 (inactive). Besides, the slope in experiment [6] is 0.00758 (inactive).
